Most compounds without a hit are left out; they make up all but 12% or so of the library.
HP1b chromo inh: HTS for Inhibitors of HP1-beta Chromodomain Interactions with Methylated Histone Tails. Chromobox protein homolog 1 (Homo sapiens), P83916. AlphaScreen HP1-beta / biotin-H3K9me3 peptide binding. Potency, µM (series often up to 114 µM), without a hit: top-dose activity change, negative = inhibition, usual class: inhibitors. 390,000 compounds, 0.56% hits. AID 540317, 2011; further: nearly all actives have a fitted effect of over 70% in size
Target sequence (P83916 whole entry, looked up): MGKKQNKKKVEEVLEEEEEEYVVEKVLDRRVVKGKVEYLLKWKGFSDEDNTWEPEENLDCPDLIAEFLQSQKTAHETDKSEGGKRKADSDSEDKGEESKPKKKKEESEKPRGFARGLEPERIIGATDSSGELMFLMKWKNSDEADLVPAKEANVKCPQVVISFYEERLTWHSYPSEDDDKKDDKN
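AlphaScreen: HP1-beta (50 nM) preformed 30 min with biotin-H3(1-18)K9me3 peptide (50 nM) in PBS pH 7.4, 0.01% Tween-20. Compound added for 30 min at RT, then streptavidin donor/nickel chelate acceptor beads (10 ug/mL) for 30 min.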
JMJD2A Tudor: qHTS Assay for Inhibitors of JMJD2A-Tudor Domain; Lysine-specific demethylase 4A (Homo sapiens), O75164; AlphaScreen JMJD2A-Tudor / H3K4me3 peptide binding; Potency, µM (doses to about 114 µM), without a hit: at the highest dose activity change, negative = inhibition, hits mostly inhibitors; 390,000 compounds, 4.4% hits; AID 504339, 2011; further: on the % scale 0 is the no-effect control and ±100 the full control effect; nearly all actives have a fitted effect of over 50% in size
PLK1 PBD block: qHTS for Inhibitors of PLK1-PDB (polo-like kinase 1 - polo-box domain): Primary Screen. 360,000 compounds, 2.8% hits. Plk1 PBD binding of FITC phosphopeptide, fluorescence polarization. Potency, µM, for the others: max response, negative = inhibition, usual class: inhibitors. Serine/threonine-protein kinase PLK1 (Homo sapiens), P53350. AID 720504, 2013; further: series mostly up to about 57 µM; on the % scale 0 is the no-effect control and ±100 the full control effect; nearly all actives have a fitted effect of over 65% in size
BAZ2B block: qHTS Assay for Inhibitors of BAZ2B. 360,000 compounds, 4.4% hits. Potency, µM (titrated, usually from 114 µM), inactives show at the highest dose activity change, negative = inhibition, usual class: inhibitors. AlphaScreen BAZ2B-H3K14Ac peptide displacement. AID 504333, 2011; further: on the % scale 0 is the no-effect control and ±100 the full control effect; nearly all actives have a fitted effect of over 60% in size
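AlphaScreen luminescence quantifies BAZ2B engagement of H3K14Ac peptide; the protein and biotinylated peptide are both at 50 nM final, buffer PBS pH 7.4 with 0.01% Tween-20, all steps at room temperature.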
G9a inh: qHTS Assay for Inhibitors of Histone Lysine Methyltransferase G9a; Histone-lysine N-methyltransferase EHMT2 (Homo sapiens), Q96KQ7; Potency, µM (top dose mostly 102 µM), for inactives: at the top dose activity, negative = inhibition, hits mostly inhibitors; G9a H3K9 monomethylation, AlphaScreen, 2 h; 350,000 compounds, 8.8% hits; AID 504332, 2011; further: on the % scale 0 is the no-effect control and ±100 the full control effect; nearly all actives have a fitted effect of over 75% in size
Target sequence (Q96KQ7 913-1193 limits assumed): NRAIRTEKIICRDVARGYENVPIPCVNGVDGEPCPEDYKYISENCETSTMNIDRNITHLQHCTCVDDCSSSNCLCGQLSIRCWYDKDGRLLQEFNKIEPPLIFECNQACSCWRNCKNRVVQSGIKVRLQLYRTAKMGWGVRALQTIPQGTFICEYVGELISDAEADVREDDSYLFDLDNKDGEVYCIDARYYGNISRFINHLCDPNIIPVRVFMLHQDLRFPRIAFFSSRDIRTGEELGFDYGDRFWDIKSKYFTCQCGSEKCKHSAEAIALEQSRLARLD
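Compounds were preincubated with 20 nM G9a for 15 min, after which biotinylated H3K9 peptide (500 nM) and SAM (20 uM) started a 2 h room-temperature reaction. Monomethylated product was quantified by antibody-based AlphaScreen chemiluminescence.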
Sfp inh: qHTS Assay for Inhibitors of Bacillus subtilis Sfp phosphopantetheinyl transferase (PPTase); Biochemical Sfp PPTase activity, qHTS; Potency, µM, inactives show largest response in the series, negative = inhibition, usual class: inhibitors; 310,000 compounds, 3.5% hits; 4'-phosphopantetheinyl transferase ffp (Bacillus subtilis), Q9F4F7;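 further: the enzyme is Sfp with the accession as filed and its product quenches rhodamine fluorescence; 0% = enzyme reaction without inhibitor and -100% = no enzyme wells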
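After 15 min at room temperature with compound, 15 nM Sfp received 5 uM rhodamine-CoA plus 12.5 uM BHQ-2-ybbR (50 mM Hepes pH 7.6, 10 mM MgCl2). Rate came from the fluorescence difference over 30 min, ex 525/em 598 nm.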
The depositor's hits bear a star; ? = inconclusive; nt = no result given; [ ] = dose if it differs, or a comment. The call rests on the fitted dose curve; in most records, active means well fitted curve in the direction sought with a large enough effect; inconclusive means small, poorly fitted or top-dose-only effect, or another doubt; inactive means no such curve, though single readings can be large; an effect the other way counts as inactive or inconclusive. Potency means the concentration at half of the fitted maximal effect.

SMILES | HP1b chromo inh | JMJD2A Tudor | PLK1 PBD block | BAZ2B block | G9a inh | Sfp inh
Cc1ccc(S(=O)(=O)N(CCC(=O)NCc2ccc(S(N)(=O)=O)cc2)c2ccccc2)cc1 | 14% | -16% | -2% | 10% | 6%[0.501 µM] | nt
COc1ccc(CNCc2c(F)cccc2F)cc1OC | -4% | 4µM* | -20% | -39% | 10µM* | -7%
O=C(NCCCN1CCCC1=O)c1ccc2c(=O)n(Cc3ccco3)c(=S)[nH]c2c1 | -19% | ? | 4.7µM* | 5% | 10µM* | 35µM*
CCCCCCCCN1C(=O)[C@H](CC(=O)NCc2cccc(C(F)(F)F)c2)C[C@@]2(C(=O)OCC)CCC=C12 | nt | nt | -2% | nt | nt | nt
N#CC1=C2SCC(O)(c3ccccc3)N2C(=O)CC1c1ccccc1 (centres undefined) | 12% | -33% | -12% | ? | 40µM* | 56µM*
O=C(CSc1ccsc1[N+](=O)[O-])N1CCCCCC1 | 4% | -13% | -25% | nt | 45µM* | -9%
Clc1ccc(C(c2ccccc2)N2CCN(c3ccccn3)CC2)cc1 (centres undefined) | -13% | -8% | -7% | -14% | 29% | -1%
O=C(COC(=O)COc1ccc(Cl)cc1Br)NC1CC1 | 36% | -1% | 6% | nt | nt | nt
Cc1ccc(C)c(S(=O)(=O)NCC(c2ccc3c(c2)OCO3)N2CCOCC2)c1 (centres undefined) | 14% | -17% | 27% | 12% | 0% | nt
COc1cccc(CN2CCN(Cc3cccc(Oc4ccccc4)c3)CC2)c1OC | ? | 7.1µM* | -10% | 18µM* | 4µM* | 79µM*
NC(=S)n1[nH]c(-c2ccc([N+](=O)[O-])cc2)c(N=Nc2cccc([N+](=O)[O-])c2)c1=O | ? | 45µM* | 21µM* | 40µM* | 11µM* | -41%
COc1ccc(NC(=O)c2ccco2)cn1 | 27% | -3% | -20% | 4% | -13% | 19%
Cc1sc2nc(CSC(C)C(=O)Nc3ccc(C#N)cc3)[nH]c(=O)c2c1C (centres undefined) | 13% | -11% | ? | 3% | 16%[0.501 µM] | nt
O=C(Nc1cccc(C(F)(F)F)c1)N1CCN(C(=O)Nc2cccc(C(F)(F)F)c2)CC1 | 19% | -2% | -5% | -5% | 9%[59 µM] | 2%
CCCCNC(=O)c1c(N)n(/N=C/c2ccccn2)c2nc3ccccc3nc12 | nt | nt | nt | -14% | -30% | ?
CCCOC(=O)c1c(NC(=O)c2nc3ncccn3n2)sc(C(=O)OCC)c1C | 28% | -2% | nt | 6% | 28%[59 µM] | nt
O=C(N/N=C/c1cc(Br)c(Br)o1)c1cccnc1 | -3% | ? | -25% | ? | ? | 32µM*
COc1ccc(C(=O)OCC(=O)NCCc2ccc(F)cc2)cc1S(=O)(=O)N1CCOCC1 | 45% | 2% | 2% | nt | nt | nt
Cc1ccc(S(=O)(=O)N(C)c2ccc(OC(=O)c3cccs3)cc2)cc1 | 35% | 21% | 5% | nt | nt | nt
CCc1nn(CC(=O)NCCC(C)C)c(=O)c2cc3c(OC)cccc3n12 | 18% | -18% | -11% | 14% | 1% | 3%
CCn1c(C)c(C)c2cc(C(=O)NCCCN3CCCCCC3)ccc21 | -19% | 56µM* | -13% | 56µM* | ? | ?
CC(C)NC(=O)COC(=O)CNC(=O)C1CCCCC1 | 10%[57 µM] | -11%[57.1 µM] | nt | nt | nt | nt
Cn1c(=O)c2c(nc(N3CCCCC3)n2CC(O)COc2ccccc2)n(C)c1=O (centres undefined) | 10% | -17% | -11% | 5% | 21% | 22%
CCN(CCCNC(=O)c1cc(Nc2ccc(OC)cc2OC)nc2ccccc12)c1cccc(C)c1 | -20% | ? | nt | nt | ? | nt
Cc1cc2oc(C(=O)Nc3c(C(=O)Nc4ccccc4)oc4ccccc34)cc(=O)c2cc1C | 60% | -4% | nt | 1% | 9%[59 µM] | nt
SMILES | HP1b chromo inh | JMJD2A Tudor | PLK1 PBD block | BAZ2B block | G9a inh | Sfp inh
CCc1cccc(NC(=O)C2CCCN(c3ncnc4c3nc3n4CCCCC3)C2)c1 (centres undefined) | 22% | -25% | -14% | ? | nt | -1%
O=C(Cn1c(=O)n(Cc2ccco2)c(=O)c2sc3ccccc3c21)Nc1ccccc1C(F)(F)F | 42% | -9% | nt | -12% | -2%[59 µM] | nt
CSCC[C@H](NC(=O)c1ccc2ccccc2c1)C(=O)N1CCC2(CC1)NCCc1[nH]cnc12 | 6% | ? | -15% | ? | 45µM* | -20%
COC(=O)c1ccc(/C=N/Nc2nc(-c3ccc(Cl)cc3Cl)cs2)cc1 | nt | nt | nt | -36% | 50µM* | 10%
COc1ccccc1N1CCN(C(=O)c2ccc3[nH]c(C)c(C)c3c2)CC1 | -23%[57 µM] | ? | -9% | ? | 40µM* | -4%
COc1ccc(Cn2nnnc2C(c2ccccn2)N2CCN(c3cc(Cl)ccc3C)CC2)cc1 (centres undefined) | 6% | ? | -4% | ? | 22µM* | 2%
Cc1cc(C)c2sc(N(CCN(C)C)C(=O)c3ccc4ccccc4c3)nc2c1 | -26%[57 µM] | 22µM* | -10% | ? | 35µM* | -30%
CC(C)Oc1ccc(CNC(=O)c2ccc(NC(=O)c3nsc4ccccc34)cc2)cc1 | 32%[57 µM] | 16% | nt | 12% | 7%[59 µM] | nt
O=C(O)CSc1c2c(nc3cc(C(=O)Nc4cccc(C(F)(F)F)c4)ccc13)CCC2 | 17% | 79µM* | ? | 71µM* | 40µM* | -24%
Cc1c(-c2ccc(F)cc2)nc(N)c(C#N)c1-c1ccco1 | 30% | 0% | -6% | 5% | ? | -1%
O=C(Nc1ccc(S(=O)(=O)N2CCCCC2c2cccnc2)cc1)c1ccc(Br)cc1 (centres undefined) | 28%[57 µM] | -14% | nt | -13% | 6%[59 µM] | nt
COc1cc(N/N=C/c2ccccc2O)ncn1 | 9% | 45µM* | -14% | 28µM* | 22% | 2%
CC1=CC(c2ccccc2)n2nc(N3C(=O)C4CC=CCC4C3=O)nc2N1 (centres undefined) | 23% | -33% | -7% | -35% | 25µM* | 9%
CC(=O)Nc1ccc2nc(SCC(=O)NCCOc3ccccc3)sc2c1 | 9% | ? | 3.4µM* | ? | 11%[59 µM] | 12%
COc1ccc(C(=O)C(=O)N2CCN(c3ccc(C)cc3)CC2)cc1OC | nt | nt | -3% | nt | nt | nt

Source: PubChem BioAssay
